BRCA1 expr up: activators of BRCA1 expression; 380,000 tested, 1.1% active; MCF7-BRCA1-FFLuc reporter, luminescence, 48 h; response scale: scaled: vehicle 0%, 10 µM genistein 100%; Potency, µM (titrated, usually from 46.1 µM), without a hit: at the top dose activation, usual class: activators; also: potency is read from the fitted curve at half-maximal effect; nearly all actives have a fitted effect of over 80% in size
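Activators of BRCA1 expression were detected as increased firefly luciferase luminescence in engineered MCF7 cells after 48 h compound incubation. Signals were scaled to genistein 10 microM as full activation.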
N370S GC mod: inhibits or activates N370S mutant glucocerebrosidase | N370S GC spleen homogenate, 4MU-glucoside fluorescence | P04062 | Potency, µM (top dose mostly 59.4 µM), for the others: top-dose activity change, negative = inhibition, usual class: inhibitors | 330,000 tested, 0.092% active;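 also: potency is read from the fitted curve at half-maximal effect; 0% = full enzyme activity and -100% = no enzyme basal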
TSHR antag: human thyrotropin receptor antagonism; P16473; TSHR-expressing cells, TSH-stimulated cAMP HTRF, 2 h; hits give low values; activity change, negative = inhibition, % at 11.5 µM; 330,000 tested, 0.2% active;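 active = activity change below a set negative limit, meaning inhibition stronger than a set level, cut at about -70% in these data; inconclusive = activity change between two set negative limits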; also: % is scaled to controls: 0 for no effect and ±100 for the full control effect
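Antagonism was scored as loss of TSH-driven cAMP in TSHR cells, stimulated with 4nM TSH (EC80) for 2 hours at 37 deg C and detected by homogeneous HTRF competition immunoassay.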
GLS inhibitor: glutaminase GLS (human) inhibition; O94925; GLS enzymatic activity, qHTS titration; Potency, µM (titrated, usually from 45.5 µM), for inactives: at the top dose activity change, negative = inhibition, hits mostly inhibitors; 410,000 tested, 0.21% active; AID 624170; also: potency is read from the fitted curve at half-maximal effect; % is scaled to controls: 0 for no effect and ±100 for the full control effect
Target sequence (O94925 whole entry, looked up): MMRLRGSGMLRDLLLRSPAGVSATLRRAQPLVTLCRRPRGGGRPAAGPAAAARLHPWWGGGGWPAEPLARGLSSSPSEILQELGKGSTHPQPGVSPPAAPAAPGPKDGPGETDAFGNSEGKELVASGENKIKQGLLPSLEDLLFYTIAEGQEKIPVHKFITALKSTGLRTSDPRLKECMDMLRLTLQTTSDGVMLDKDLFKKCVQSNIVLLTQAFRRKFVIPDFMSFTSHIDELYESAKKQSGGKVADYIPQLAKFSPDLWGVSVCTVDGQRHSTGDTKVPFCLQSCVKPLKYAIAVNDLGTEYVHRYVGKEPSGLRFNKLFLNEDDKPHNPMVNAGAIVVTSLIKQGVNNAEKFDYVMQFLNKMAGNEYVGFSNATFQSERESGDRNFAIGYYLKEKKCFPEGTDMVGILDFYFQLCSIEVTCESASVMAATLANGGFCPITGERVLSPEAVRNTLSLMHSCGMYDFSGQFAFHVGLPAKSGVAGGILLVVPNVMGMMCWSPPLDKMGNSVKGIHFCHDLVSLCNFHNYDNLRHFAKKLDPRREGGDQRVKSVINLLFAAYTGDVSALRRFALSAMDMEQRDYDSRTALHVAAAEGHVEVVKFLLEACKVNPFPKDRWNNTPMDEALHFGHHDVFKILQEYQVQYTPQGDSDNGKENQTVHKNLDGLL
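hKGA in 45 mM KH2PO4 pH 8.2, 0.02% Tween-20 with pin-transferred compounds; 1 mM L-glutamine (stock) plus glutamate oxidase/HRP/Amplex Red coupling added. Fluorescence read initially and after 30 min at RT.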
TCR act: T cell receptor activation. 330,000 tested, under 10 active. AID 504894. primary human leukocytes, anti-CD3, IL-2 HTRF, 48 h. Potency, µM (titrated, usually from 9.22 µM), without a hit: at the highest dose activation of IL-2 secretion, hits mostly activators; also: % of control where 0% means no effect
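Readout: HTRF IL-2, Eu-cryptate/d2 antibody pair, 320nm excitation, 665nm emission. Stimulus: a-CD3 beads, no co-stimulation. Cells: primary human leukocytes. Exposure: 48 hr with compound.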
p53 reactivator: re-activators of mutant p53. H1299 p53-A138V BP100-luciferase reporter, luminescence, 24 h. Potency, µM (top dose mostly 92.2 µM), inactives show top-dose activity change, positive = activation, usual class: activators. 320,000 tested, 0.063% active. AID 504706; also: potency is read from the fitted curve at half-maximal effect; % of control where 0% means no effect; nearly all actives have a fitted effect of over 45% in size
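H1299 (p53-null), stable ts p53-A138V + BP100-Luc; 1000 cells/well, Opti-MEM/10% FBS; cpd 4 pt, 1:5; 24 h, 37 deg C, 5% CO2; detection reagent 10 min RT; luminescence.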
* marks the source's active call; other numbers are inactive results; ? = inconclusive; · = not tested or not shown; [ ] = dose if it differs, or a comment. Most compounds without a hit are left out; they make up all but 1.4% or so of the library. Unless noted, calls follow the shape of the dose curve; as a rule, active = well fitted curve in the direction sought with a large enough effect; inconclusive = small, poorly fitted or top-dose-only effect, or another doubt; inactive = no such curve, though single readings can be large; an effect the other way counts as inactive or inconclusive.

SMILES | BRCA1 expr up | N370S GC mod | TSHR antag | GLS inhibitor | TCR act | p53 reactivator
CC(C)(C)c1ccc(-c2nc(C#N)c(NCc3ccncc3)o2)cc1 | 11.2µM* | -4.2% | -15.1 | -1.1% | -6.4% | ?
O=C(NCCc1cccs1)c1ccc(Cl)cc1 | ? | 10.9% | 6.9 | 1.8% | -9.3% | 16.0%
CC(=O)c1sc(C(=O)O)c(-c2ccco2)c1-c1ccco1 | 0.0% | -23.5% | -10.5 | 20µM* | -11.2% | -1.5%
CC(C)(C)NC(=O)C(c1ccc(O)cc1)N(Cc1ccccc1)C(=O)CCC(=O)Nc1nccs1 (stereo not drawn) | -16.7% | -17.2% | -98.0* | 2.1% | -6.0% | -5.5%
O=C(CBr)c1ccc(Oc2ccc(C(=O)C[n+]3cccc(Br)c3)cc2)cc1 | -13.8% | · | · | · | · | ·
COc1ccccc1Nc1ccc(C(=O)NCc2cccs2)cn1 | 16.0% | -1.5% | -28.1 | -1.2% | 0.1% | 1.2%
CC(=O)Oc1ccc(C2(c3ccc(OC(C)=O)cc3)Oc3ccccc3NC2=O)cc1 | · | · | · | 4.0% | · | ·
O=C1C(Cl)=C(Nc2ccccc2)C(=O)c2ccccc21 | -87.7% | 0.3% | -2.6 | -0.1% | 4.8%[46.1 µM] | -18.0%
COc1ccc(NC(=O)Nc2ccc3oc(C)nc3c2)cc1 | 2.82µM* | -7.5% | -6.8 | 1.1% | -3.5% | 3.8%
C=CCc1c(C)nc(-c2ccccc2)nc1N/N=C(\C)c1ccc(N)cc1 | 21.6% | 12.6µM* | -0.2 | 26.4% | 2.2% | 14.1%
CN(CCc1ccccn1)C(=O)CCc1nnc(CCCc2ccccc2)o1 | 12.6µM* | 1.1% | -4.8 | -3.0% | 4.3% | 7.8%
CC(=O)Nc1nc(C)c(C(C)=O)s1 | -28.6% | 0.0% | 27.0 | -10.4% | 0.1% | -0.8%
Cc1cc(C)cc(NC(=O)c2sc3nc(C)cc(C)c3c2N)c1 | 3.98µM* | ? | -5.3 | -3.7% | -0.8% | 7.1%
Cc1cc(C)nc(NC(=O)Nc2ccc(F)cc2F)n1 | 3.98µM* | 24.1% | 5.5 | ? | 2.9% | 27.0%
Cn1c(NNC(=O)C(c2ccccc2)c2ccccc2)cc(=O)n(C)c1=O | -11.2% | -1.5% | 5.8 | 8.91µM* | -1.7% | 12.1%
Fc1ccc(CNc2nc(-c3ccccc3)nc3ccccc23)cc1 | -47.8% | 14.1µM* | -6.8 | -0.2% | -2.5% | -1.9%
COc1ccc(-c2nnc(-c3cccnc3)o2)cc1OC | 90.2% | -6.6% | -10.8 | -0.1% | -0.8% | ?
CCOc1ccc(OCc2ccc(C(=O)NCc3cccnc3)o2)cc1 | 11.2µM* | -3.8% | -5.9 | 7.4% | 1.9% | -3.6%
Cc1oc(-c2ccc(-c3ccccc3)cc2)nc1CN1CCN(CC(=O)N(C)C)CC1 | 8.91µM* | -12.8% | 4.3 | -4.7% | 1.1% | -2.7%
Cc1nc(/C(N)=N/OC(=O)c2ccccc2Cl)c(C(F)(F)F)o1 | 11.2µM* | -2.9% | -13.6 | 0.3% | 0.7% | ?
O=C(O)c1ccccc1N=Nc1ccc(O)cc1 | 0.0% | · | · | 43.6% | 8.9% | ·
COc1ccc(C2=Nn3c(nnc3-c3ccc(OC)cc3OC)SC2)cc1 | · | 0.1% | · | · | · | ·
NC(=O)CSc1nnc(-c2ccc([N+](=O)[O-])cc2)o1 | 60.3% | -2.3% | -4.4 | -4.2% | -2.1% | 11.6%
O=C(O)c1ccc(NC2=C(Cl)C(=O)c3ccccc3C2=O)cc1 | -32.4% | -8.5% | -86.8* | 9.5% | 6.4% | -14.6%
CCOc1ccc(CCNC(=O)c2ccc3c(=O)[nH]c4c(C(=O)NC(C)C)sc(=S)n4c3c2)cc1 | -4.6% | -0.9% | -85.5* | ? | 3.2% | -4.5%
SMILES | BRCA1 expr up | N370S GC mod | TSHR antag | GLS inhibitor | TCR act | p53 reactivator
COc1cc(OC)c2c(c1C(CCN1CCOCC1)c1ccc(N(C)C)cc1)OC(=O)CC2c1ccc(N(C)C)cc1 (stereo not drawn) | -3.1% | 10µM* | 1.7 | 31.8% | -2.3% | -4.4%
Cc1cc(C)nc(NC(=O)/C=C/c2ccccc2Cl)n1 | 43.2% | 23.0% | 1.9 | -4.4% | 0.2% | ?
Clc1ccccc1C=NNc1ccccn1 | -38.2% | · | · | 8.4% | -4.2% | ·
CC1=C(C(=O)Nc2cccnc2)C(c2cccc(O)c2)n2nc(SCc3ccccc3)nc2N1 (stereo not drawn) | · | · | · | 11.5% | · | ·
Cc1cc(C)c2nc(N3CCCC(C(=O)NCCCN4CCOCC4)C3)sc2c1 (stereo not drawn) | 70.9% | -23.6% | 3.7 | 0.0% | 0.3% | 21.9%
Cc1occc1C(=O)NCCCCNC(=O)c1ccoc1C | 5.4% | 25.3% | -5.0 | -3.7% | 1.5% | -3.2%
C=C1C=C(C)n2ncc(C(=O)Nc3ccc(C)cn3)c2N1 | -8.0% | · | · | · | · | ·
CC1CCc2c(sc3nnn(CC(=O)Nc4ccc(Cl)cc4)c(=O)c23)C1 (stereo not drawn) | · | · | · | -11.5% | · | ·
CC(=O)Nc1ccc(/C=C/c2ccncc2)cc1 | 72.7% | · | · | · | · | ·
C/C(=N\NC(=O)c1cc2c(s1)CCC(C)C2)c1ccc[nH]1 (stereo not drawn) | 5.01µM* | · | -16.7 | -2.8% | 11.7% | ·
Cc1occc1C(=O)N/N=C/c1ccc(Br)s1 | 8.91µM* | -5.9% | 0.5 | -10.0% | 2.3% | 3.7%
CN(C)/C=C1/NC(=S)NC1=O | 32.4% | -10.7% | -3.3 | 10µM* | -11.6% | 3.7%
Cc1ccc(C(=O)Cc2ccccc2)cc1 | 47.1% | · | · | 6.2% | 1.2% | ·
O=C(NCCSc1ccccc1)c1cncc(Br)c1 | 7.94µM* | 1.0% | -1.2 | 14.9% | 5.6% | 10.4%
CCc1ccc(NC(=O)CCc2c(C)nn(-c3ccc(N4CCCCC4)nn3)c2C)cc1 | ? | -12.5% | 2.2 | 3.3% | -4.6% | ?
CCc1ccc(CNc2ccc3c(c2)ncn3C)cc1 | ? | -1.6% | -2.6 | 0.6% | -7.2% | ?
O[C@@H]([C@H](O)[C@@H](O)CBr)[C@@H](O)CBr | · | -6.9% | · | · | · | ·
O=C(O)c1ccc(N/N=C/c2cc3ccccc3nc2Cl)cc1 | 29.4% | -3.8% | -10.0 | 20.0% | -9.8% | 2.8%
CCCC(=O)Nc1nnc(-c2ccc3c(c2)OCCO3)o1 | 6.31µM* | -17.2% | -6.8 | 8.7% | 4.2% | 19.5%
O=c1[nH]c2ccccc2c(O)c1-[n+]1ccccc1 | 17.8% | -1.4% | -1.6 | 1.1% | -0.2% | 2.5%
Cc1ccc(-n2c(=S)[nH]c3sc4c(c3c2=O)CCc2ccccc2-4)cc1 | -30.5% | 8.0% | -0.6 | 10.8% | -8.0%[46.1 µM] | -6.2%
Cc1ccc(CNC(=O)c2ccc3c(c2)NC(=O)C(CS(=O)(=O)Cc2ccc(F)cc2)N3)cc1 (stereo not drawn) | · | · | · | 12.6µM* | · | ·
Cc1cc(OCCCSc2nc(-c3ccc(C(C)(C)C)cc3)nc3cc(=O)[nH]n23)ccc1Cl | · | · | · | -20.4% | · | ·

Screening results (PubChem)
